From PubChem BioAssay AID588689 (Southern Research Specialized Biocontainment Screening …, 2011)
The whole screen tested about 340,000 compounds, of which about 1,000 (0.29%) were called active. Rule as the data show it: inconclusive = inhibition above about 29% without an active follow-up result; inactive = below that. Only a sample is shown. Entries with a potency or affinity are not part of this list.

Target: Genome polyprotein (Dengue virus type 2 (strain 16681-PDK53)) (UniProt P29991)
Assay: Dengue-2 NS5 methyltransferase inhibitors, primary screen, biochemical, confirmation dose response (AID 588689)
Details: Dengue-2 NS5 methyltransferase capping enzyme assay, at 25 µM, stronger effect = higher value
[1] = measured here: pilot screen replicate inhibition

Structure (SMILES)	inhibition	inhibition [1] [%]
Cc1ccccc1NC(=O)C1CCC(=O)N1 (centres undefined)	-6.11% (inactive)	–
O=C(CNC(=O)c1cccc(S(=O)(=O)N2CCc3ccccc32)c1)Nc1ccccc1Br	2.25% (inactive)	–
CSc1ccc(/C=N/Nc2ccc(Cl)c(C(=O)O)c2)cc1	-1.45% (inactive)	–
O=C(O)c1cc(N/N=C/c2ccncc2)ccc1Cl	-3.81% (inactive)	–
COC(=O)C1SCC2C(=O)N(Cc3ccc(F)cc3)CC(=O)N21 (centres undefined)	-5.39% (inactive)	–
Cn1c(SCC(=O)Nc2ccc3nc(SCC(=O)N4CCCC4)sc3c2)nnc1-c1ccc(N)cc1	9.65% (inactive)	–
O=c1c2ccccc2nc(SCc2cc([N+](=O)[O-])cc3c2OCOC3)n1-c1ccccc1	-2.94% (inactive)	–
COc1ccc(OC)c(NC(=O)Nc2cccnc2)c1	1.62% (inactive)	–
Cc1cc(C)c(NC(=O)CN2C(=O)NC3(CCCCC3)C2=O)c(Cl)c1	-4.81% (inactive)	–
CCCn1nc(NS(=O)(=O)c2cccc3nonc23)c2cc3ccccc3nc21	0.45% (inactive)	–
CCCCn1nc(NS(=O)(=O)c2cccc3nonc23)c2cc3cccc(C)c3nc21	27.8% (inactive)	–
COc1ccc(S(=O)(=O)NCC2CCCN(C(=O)CSC)C2)cc1 (centres undefined)	-2.61% (inactive)	0.01
C=CCN(C(=O)Cc1cccs1)c1nc(-c2ccc(S(C)(=O)=O)cc2)cs1	-10.3% (inactive)	–
Cc1[nH][nH]c(=O)c1C(c1ccc(-c2ccccc2C(=O)O)o1)c1c(C)[nH][nH]c1=O	39% (inactive)	–
Cc1[nH][nH]c(=O)c1C(c1ccc(-c2cccc(C(=O)O)c2)o1)c1c(C)[nH][nH]c1=O	21.1% (inactive)	–
Cc1cc(S(=O)(=O)N2CCCOC2CNC(=O)C(=O)NCCc2ccco2)ccc1F (centres undefined)	0.64% (inactive)	–
COc1ccccc1OCCNC(=O)C(CCSC)NS(=O)(=O)c1ccccc1F (centres undefined)	-7.2% (inactive)	–
CC(Oc1ccccc1)C(=O)NNS(=O)(=O)c1ccc([N+](=O)[O-])cc1 (centres undefined)	-1.92% (inactive)	–
COc1ccc(-n2c(SCC(=O)Nc3cc(C)on3)nc3ccc(O)cc3c2=O)cc1OC	-6.42% (inactive)	–
O=C1NC(=S)N/C1=C/c1cccc([N+](=O)[O-])c1	1.48% (inactive)	–
O=[N+]([O-])c1cccc(/C=N/N=C\c2ccccc2)c1	-0.78% (inactive)	–
O=C(O)c1cc(NCc2c(F)cccc2Cl)ccc1N1CCOCC1	-2.05% (inactive)	–
NS(=O)(=O)c1ccc(NCc2c(F)cccc2Cl)cc1	4.17% (inactive)	–

Structure (SMILES)	inhibition	inhibition [1] [%]
CN1CCC(=NNC(=O)c2ccco2)CC1	17.7% (inactive)	–
Cc1ccccc1C(=O)NC(=S)Nc1ccc2[nH]c(=O)[nH]c2c1	-1.8% (inactive)	–
C[C@H](CO)N1C[C@H](C)[C@@H](CN(C)S(=O)(=O)c2ccc(F)cc2)Oc2ccc(NS(=O)(=O)c3ccccc3)cc2C1=O	0.4% (inactive)	–
Cc1c(N=c2scc(-c3ccccc3)n2C)c(=O)n(-c2ccccc2)n1C	-7.91% (inactive)	–
CC1=CC(=Nc2c(C)n(C)n(-c3ccccc3)c2=O)C=C(C)C1=O	2.89% (inactive)	–
Cc1c(N=C2C(=O)Nc3ccccc32)c(=O)n(-c2ccccc2)n1C	2.78% (inactive)	–
CCC(C)C1=CC(=Nc2c(C)n(C)n(-c3ccccc3)c2=O)C=C(C(C)CC)C1=O (centres undefined)	4.41% (inactive)	–
CCC1CCCCN1C(=O)COc1ccc(S(=O)(=O)N2CCOCC2)cc1Cl (centres undefined)	-7.51% (inactive)	–
CCOC(=O)c1c(-c2ccccc2)oc2ccc(OCC(=O)O)cc12	-1.55% (inactive)	–
CC1CCCCC1NC(=O)c1nnc(Cc2ccc(Cl)cc2)o1 (centres undefined)	-2.17% (inactive)	–
Cc1cc(-n2c(C)cc(C(=O)CSc3nncn3C(C)C)c2C)no1	-1.44% (inactive)	–
COC(=O)c1ccc([C@H](NC(=O)c2ccco2)[C@]2(C)C[C@H]2C2CCCCC2)cc1	-7.21% (inactive)	–
COc1ccc(C(=O)c2ccc(N3CCN(C(=O)c4ccc(F)cc4)CC3)c(F)c2)cc1Br	4.82% (inactive)	–
Cc1ccccc1/C=C1\Oc2ccccc2C1=O	1.3% (inactive)	–
O=C1Oc2ccccc2C(=O)/C1=C\N1CCN(c2ccccc2)CC1	-8.28% (inactive)	–
Cc1cc(C(=O)NNC(=O)c2c(-c3c(Cl)cccc3Cl)noc2C)no1	0% (inactive)	–
CCc1ccc(OCC(O)CN2CCN(c3ccc(OC)cc3)CC2)cc1 (centres undefined)	-3.27% (inactive)	–
CC(C)(C)C(=O)Nc1ccc(C(=O)Nc2cccc(Oc3ccc(C(=O)O)c(C(=O)O)c3)c2)cc1	9.79% (inactive)	-1.52
O=C(c1ccccc1)c1ccc(Oc2ccc(C(=O)O)c(C(=O)O)c2)cc1	2.64% (inactive)	-1.5
COc1cc(-c2nc3ccccn3c2/N=C/c2ccc(F)cc2)ccc1O	-1.47% (inactive)	–
O=C(c1ccc2c3c(cccc13)CC2)C1CCCN(Cc2cccnc2)C1 (centres undefined)	-8.53% (inactive)	–
O=C(c1ccc2c3c(cccc13)CC2)C1CCCN(Cc2ccncc2)C1 (centres undefined)	-3.47% (inactive)	–
O=C(NCCO)C(=O)NCC(c1cccs1)S(=O)(=O)c1ccc(F)cc1 (centres undefined)	0% (inactive)	–

Structure (SMILES)	inhibition	inhibition [1] [%]
CC(C)C[C@@H](CNC(=O)OC(C)(C)C)NC(=O)c1nc[nH]c1C(=O)N[C@@H](CC(C)C)C(=O)CNC[C@H](CC(C)C)NC(=O)c1nc[nH]c1C(=O)N[C@@H](Cc1c[nH]c2ccccc12)C(=O)OC(C)(C)C	-7.03% (inactive)	–
CC1(C)CC(=O)C=C(C(=O)N2CCCC(C(=O)c3cc(F)ccc3F)C2)O1 (centres undefined)	-6.28% (inactive)	–
CCN(C1CCCCC1)S(=O)(=O)CCNC(=O)c1ccc2c(c1)OCO2	-2.2% (inactive)	–
c1ccc2c(-n3cccn3)cccc2c1	-11.8% (inactive)	–
Cc1ccn(-c2cc(O)c(-n3ccc(C)n3)cc2O)n1	-6.11% (inactive)	–
CCOc1ccccc1C(=O)OCC(=O)Nc1ccc(OC(F)F)cc1	0.68% (inactive)	-8.52
COc1ccc(/C=C2\SC(=S)N(NS(=O)(=O)c3ccc(C)cc3)C2=O)c(OC)c1	16.5% (inactive)	–
COc1ccc(OC)c(/C=C2\SC(=S)N(NS(=O)(=O)c3ccccc3)C2=O)c1	43.4% (inactive)	–
COc1ccccc1/C=C1\SC(=S)N(N2C(=O)CCCC2=O)C1=O	0% (inactive)	–
COc1ccccc1/C=C1\SC(=S)N(Nc2nc(C)cc(C)n2)C1=O	7.21% (inactive)	–
Cc1cc2cc(C#N)c(SCC(=O)Nc3nonc3C)nc2cc1C	3.66% (inactive)	–
O=C(CSc1nnc2ccccn12)NC(=O)c1cccc([N+](=O)[O-])c1	-2.72% (inactive)	–
Cc1nc(NN)nc(NCc2ccccc2)n1	-1.54% (inactive)	–
CC[C@H]1c2[nH]c3ccccc3c2C[C@@H]2C(=O)N(c3ccc(F)cc3)C(=O)N21	0% (inactive)	–
Cc1ccc(C(=O)NNC(=O)C2CSC3(C)CCC(=O)N23)cc1 (centres undefined)	5.19% (inactive)	–
Cc1cc(=O)[nH]c(SCC(=O)Nc2nnc(SCc3ccccc3)s2)n1	-1.48% (inactive)	–
CC(=O)Nc1c(O)nc(SCC(=O)Nc2nnc(SCc3ccccc3)s2)[nH]c1=O	3.91% (inactive)	–
COc1cccc(CN2CCNC(=O)C2CC(=O)NCCc2ccccn2)c1 (centres undefined)	-3.12% (inactive)	–
Cc1occc1C(=O)Nc1cnn(CCCC(=O)O)c1	0.32% (inactive)	–
O=C(CC(=O)NN=C1CCCCCC1)NCc1cccnc1	-7.12% (inactive)	–
CCOc1cc(/C=C2/SC(=S)N(Cc3ccccc3)C2=O)ccc1O	-16.7% (inactive)	–
COc1cc(/C=C2\SC(=S)N(CC(=O)O)C2=O)ccc1OC(=O)c1ccco1	-6.52% (inactive)	–
CCOc1ccc(/C=C2\SC(=S)N(CCC(=O)O)C2=O)cc1	10.9% (inactive)	–

Structure (SMILES)	inhibition	inhibition [1] [%]
COc1cc(/C=C2/SC(=S)N(CC(=O)O)C2=O)ccc1OC(=O)c1ccco1	-8.15% (inactive)	–
CCn1c(O)c(/C=C2\C=NN=C2c2ccccc2)sc1=S	1.56% (inactive)	–
Cc1ccc(C2=NN(C(=O)CCC(=O)O)C(c3ccc4c(c3)OCO4)C2)cc1 (centres undefined)	-1.55% (inactive)	–
COc1ccc(CNC(=O)CN(Cc2ccccc2F)C(=O)c2csnn2)cc1	-7.27% (inactive)	–
CCc1cccc2c1NC(=O)C21N2CCCC2C(C(=O)c2ccc3ccccc3c2)C12C(=O)Nc1ccccc12 (centres undefined)	-10.4% (inactive)	–
Cc1c(Cl)cccc1NC(=O)CC1Sc2ccccc2NC1=O (centres undefined)	-2.59% (inactive)	–
CCN(CC)c1ccc(C(=O)O)cc1	-2.67% (inactive)	–
O=C(O)c1ccc(C(=O)C(=O)c2ccccc2)cc1	-3.83% (inactive)	–
O=C(Oc1ccc(/C=N/NC(=O)c2ccccn2)cc1)c1cccc(F)c1	0.65% (inactive)	–
O=S(=O)(c1ccccc1)c1nc(-c2ccc(F)cc2)oc1NCC1CCCO1 (centres undefined)	-1.48% (inactive)	–
CC(C)NC(=O)C(=O)Nc1ccc2c(c1)N(S(=O)(=O)c1cccs1)CCC2	2.2% (inactive)	–
CCn1c(-c2ccco2)nc2ccccc21	-5.14% (inactive)	–
c1coc(Cn2c(-c3ccco3)nc3ccccc32)c1	-8.81% (inactive)	–
O=C(CCc1nc(-c2ccc(Cl)cc2)no1)NCc1ccccc1CN1CCOCC1	1.12% (inactive)	–
O=C(C=Cc1cccc(Cl)c1)c1ccccc1	-41.2% (inactive)	–
CN(C)c1ccc(/C=C(\C#N)C(=O)c2ccccc2)cc1	-80.6% (inactive)	–
CNC(=S)N(CCN(C)C)Cc1cc2cc3c(cc2[nH]c1=O)OCO3	-3.53% (inactive)	–
Cn1c(=O)cc(N)n(-c2ccccc2)c1=O	1.3% (inactive)	–
O=C1c2ccccc2COc2ccc(O)cc21	4% (inactive)	–
Cc1ccnc(N2CCC(C(=O)Nc3ccc4c(c3)CCC4)CC2)n1	-1.37% (inactive)	-2.12
